# Assay results: publication PMC5540273 (PLoS ONE, 2017)
# Where two headings read alike, the source gives them in different places.
# Tests used:
# [1] = tested on: T1, DCAMKL2; settings: concentration: 1 μM, replicates: in singlicate; n = 1
# T1 construct: gene DCLK2
# [2] = tested on: T2, DCAMKL3; settings: concentration: 1 μM, replicates: in singlicate; n = 1
# T2 construct: gene DCLK3
# [3] = tested on: DDR1; settings: concentration: 1 μM, replicates: in singlicate; n = 1
# [4] = tested on: DDR2; settings: concentration: 1 μM, replicates: in singlicate; n = 1
# [5] = tested on: T3, DLK; settings: concentration: 1 μM, replicates: in singlicate; n = 1
# T3 construct: gene MAP3K12
# [6] = tested on: T4, DMPK2; settings: concentration: 1 μM, replicates: in singlicate; n = 1
# T4 construct: gene CDC42BPG
# [7] = tested on: DMPK; settings: concentration: 1 μM, replicates: in singlicate; n = 1
# [8] = tested on: T5, DRAK1; settings: concentration: 1 μM, replicates: in singlicate; n = 1
# T5 construct: gene STK17A
# [9] = tested on: T6, DRAK2; settings: concentration: 1 μM, replicates: in singlicate; n = 1
# T6 construct: gene STK17B
# [10] = tested on: DYRK1A; settings: concentration: 1 μM, replicates: in singlicate; n = 1
# [11] = tested on: DYRK1B; settings: n = 1
# [12] = tested on: DYRK2; settings: concentration: 1 μM, replicates: in singlicate; n = 1
# [13] = tested on: EGFR; settings: concentration: 1 μM, replicates: in singlicate; n = 1
# [14] = tested on: EIF2AK1; settings: n = 1
# [15] = tested on: EPHA1; settings: concentration: 1 μM, replicates: in singlicate; n = 1
# [16] = tested on: EPHA2; settings: concentration: 1 μM, replicates: in singlicate; n = 1
# [17] = tested on: EPHA3; settings: concentration: 1 μM, replicates: in singlicate; n = 1
# [18] = tested on: EPHA4; settings: concentration: 1 μM, replicates: in singlicate; n = 1
# [19] = tested on: EPHA5; settings: concentration: 1 μM, replicates: in singlicate; n = 1
# [20] = tested on: EPHA6; settings: n = 1
# [21] = concentration: 1 μM, replicates: in singlicate
# 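Note: KINOMEscan kinase panel screen.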
smiles,measurement,setting,value
Cn1cc(-c2cnc(N)c3c(-c4ccc5c(c4)CCN5C(=O)Cc4ccccc4)csc23)cn1 [GSK2593074],%Inh,[1],0%
same,%Inh,[2],5%
same,%Inh,[3],97.7%
same,%Inh,[4],24%
same,%Inh,[5],0%
same,%Inh,[6],81%
same,%Inh,[7],0%
same,%Inh,[8],0%
same,%Inh,[9],9%
same,%Inh,[10],0%
same,%Inh,[11]; 1 µM,0%
same,%Inh,[12],8%
same,%Inh,[13],3%
same,%Inh,[14]; 1 µM,7%
same,%Inh,[15],11%
same,%Inh,[16],0%
same,%Inh,[17],0%
same,%Inh,[18],11%
same,%Inh,[19],0%
same,%Inh,[20]; 1 µM,11%
CNc1nccc(-c2ccc3c(N)n[nH]c3c2)n1 [GSK2206003],%Inh,[1],1%
same,%Inh,[2],72%
same,%Inh,[3],0%
same,%Inh,[4],29%
same,%Inh,[5],34%
same,%Inh,[6],0%
same,%Inh,[7],0%
same,%Inh,[8],99.2%
same,%Inh,[9],83%
same,%Inh,[10],98.8%
same,%Inh,[11]; [21],99.1%
same,%Inh,[12],90%
same,%Inh,[13],25%
same,%Inh,[14]; [21],0%
same,%Inh,[15],11%
same,%Inh,[16],0%
same,%Inh,[17],12%
same,%Inh,[18],7%
same,%Inh,[19],0%
same,%Inh,[20]; [21],0%
CCn1cnc2c(NCc3ccccc3)ncnc21 [SKF-96418],%Inh,[1],0%
same,%Inh,[2],0%
same,%Inh,[3],0%
same,%Inh,[4],38%
same,%Inh,[5],0%
same,%Inh,[6],1%
same,%Inh,[7],0%
same,%Inh,[8],0%
same,%Inh,[9],0%
same,%Inh,[10],0%
same,%Inh,[11]; [21],37%
same,%Inh,[12],15%
same,%Inh,[13],0%
same,%Inh,[14]; [21],0%
same,%Inh,[15],0%
same,%Inh,[16],0%
same,%Inh,[17],0%
same,%Inh,[18],7%
same,%Inh,[19],0%
same,%Inh,[20]; [21],0%
O=C(Nc1n[nH]c2nc(-c3ccccc3)ccc12)C1CC1 [SB-708999],%Inh,[1],6%
same,%Inh,[2],0%
same,%Inh,[3],3%
same,%Inh,[4],32%
same,%Inh,[5],0%
same,%Inh,[6],50%
same,%Inh,[7],0%
same,%Inh,[8],0%
same,%Inh,[9],0%
same,%Inh,[10],15%
same,%Inh,[11]; [21],0%
same,%Inh,[12],12%
same,%Inh,[13],1%
same,%Inh,[14]; [21],0%
same,%Inh,[15],15%
same,%Inh,[16],15%
same,%Inh,[17],0%
same,%Inh,[18],0%
same,%Inh,[19],2%
same,%Inh,[20]; [21],0%
CN1CCN(Cc2ccc(NC(=O)Nc3ccc(N(C)c4ccnc(Nc5ccc(CS(C)(=O)=O)cc5)n4)cc3)cc2)CC1.Cl [GW827654],%Inh,[1],18%
same,%Inh,[2],30%
same,%Inh,[3],99.4%
same,%Inh,[4],100%
same,%Inh,[5],64%
same,%Inh,[6],57%
same,%Inh,[7],0%
same,%Inh,[8],10%
same,%Inh,[9],21%
same,%Inh,[10],0%
same,%Inh,[11]; [21],3%
same,%Inh,[12],32%
same,%Inh,[13],0%
same,%Inh,[14]; [21],0%
same,%Inh,[15],33%
same,%Inh,[16],29%
same,%Inh,[17],49%
same,%Inh,[18],0%
same,%Inh,[19],5%
same,%Inh,[20]; [21],2%
Cn1cc(-c2ccc3c(c2)CCN3C(=O)Cc2cc(F)cc(C(F)(F)F)c2)c2c(N)ncnc21 [GSK2635225],%Inh,[1],0%
same,%Inh,[2],0%
same,%Inh,[3],100%
same,%Inh,[4],85%
same,%Inh,[5],23%
same,%Inh,[6],0%
same,%Inh,[7],0%
same,%Inh,[8],0%
same,%Inh,[9],0%
same,%Inh,[10],4%
same,%Inh,[11]; [21],0%
same,%Inh,[12],4%
same,%Inh,[13],23%
same,%Inh,[14]; [21],22%
same,%Inh,[15],21%
same,%Inh,[16],11%
same,%Inh,[17],26%
same,%Inh,[18],0%
same,%Inh,[19],0%
same,%Inh,[20]; [21],17%
Nc1ncc(-c2ccc3nccc(-c4ccncc4)c3c2)cc1S(=O)(=O)N1CCCCC1 [GSK1693850],%Inh,[1],0%
same,%Inh,[2],0%
same,%Inh,[3],2%
same,%Inh,[4],12%
same,%Inh,[5],42%
same,%Inh,[6],15%
same,%Inh,[7],0%
same,%Inh,[8],0%
same,%Inh,[9],5%
same,%Inh,[10],8%
same,%Inh,[11]; [21],2%
same,%Inh,[12],22%
same,%Inh,[13],1%
same,%Inh,[14]; [21],0%
same,%Inh,[15],0%
same,%Inh,[16],21%
same,%Inh,[17],22%
same,%Inh,[18],3%
same,%Inh,[19],0%
same,%Inh,[20]; [21],0%
Cc1cc(-c2ccnc(Nc3cccc(C#N)c3)n2)cc(C)c1O [GSK1440913],%Inh,[1],10%
same,%Inh,[2],61%
same,%Inh,[3],0%
same,%Inh,[4],23%
same,%Inh,[5],46%
same,%Inh,[6],22%
same,%Inh,[7],0%
same,%Inh,[8],96.8%
same,%Inh,[9],45%
same,%Inh,[10],46%
same,%Inh,[11]; [21],51%
same,%Inh,[12],61%
same,%Inh,[13],38%
same,%Inh,[14]; [21],0%
same,%Inh,[15],27%
same,%Inh,[16],24%
same,%Inh,[17],4%
same,%Inh,[18],13%
same,%Inh,[19],0%
same,%Inh,[20]; [21],13%
Cl.Cl.NC(CNC(=O)c1cc(Br)c(-c2ccnc3[nH]ccc23)s1)c1ccccc1 (centres unmarked) [GSK1322949],%Inh,[1],18%
same,%Inh,[2],0%
same,%Inh,[3],0%
same,%Inh,[4],29%
same,%Inh,[5],43%
same,%Inh,[6],59%
same,%Inh,[7],72%
same,%Inh,[8],93.8%
same,%Inh,[9],4%
same,%Inh,[10],84%
same,%Inh,[11]; [21],95%
same,%Inh,[12],80%
same,%Inh,[13],17%
same,%Inh,[14]; [21],1%
same,%Inh,[15],24%
same,%Inh,[16],1%
same,%Inh,[17],26%
same,%Inh,[18],0%
same,%Inh,[19],0%
same,%Inh,[20]; [21],0%
O=C1NC(=O)C(c2ccccc2Cl)=C1Nc1cccc(Cl)c1 [SB-342409],%Inh,[1],10%
same,%Inh,[2],14%
same,%Inh,[3],9%
same,%Inh,[4],0%
same,%Inh,[5],0%
same,%Inh,[6],75%
same,%Inh,[7],1%
same,%Inh,[8],1%
same,%Inh,[9],0%
same,%Inh,[10],61%
same,%Inh,[11]; [21],0%
same,%Inh,[12],23%
same,%Inh,[13],0%
same,%Inh,[14]; [21],27%
same,%Inh,[15],8%
same,%Inh,[16],7%
same,%Inh,[17],0%
same,%Inh,[18],25%
same,%Inh,[19],0%
same,%Inh,[20]; [21],17%
